# Only a selection was taken, and the strongest signals are over-represented in it overall.
# Tests used:
# Experiment in all cases: glycan array binding signal (z-score within array); higher = stronger binding
# Conditions in all cases: glycan notation: IUPAC condensed, linker removed
# [1] = biological target: Fuc(a1-2)Gal(b1-3)[Fuc(a1-4)]GlcNAc
# Outline: (§1)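 Arrays were curated from the Consortium for Functional Glycomics database, 3228 in total, and kept only where the protein sequence was available. Binding is expressed as a within-array Z-score. This score was averaged across arrays of the same protein sequence at different concentrations or buffers and across linkers, and negative values can be read as non-binding.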
# [2] = biological target: Fuc(a1-2)Gal(b1-4)GlcNAc
# Outline: as §1
# [3] = biological target: Fuc(a1-2)Gal(b1-4)GlcNAc(b1-2)Man(a1-6)[Gal(b1-4)GlcNAc(b1-2)Man(a1-3)]Man(b1-4)GlcNAc(b1-4)GlcNAc
# Outline: as §1
# [4] = biological target: Fuc(a1-2)Gal(b1-4)GlcNAc(b1-3)Gal(b1-4)GlcNAc
# Outline: as §1
# [5] = biological target: Fuc(a1-2)[Gal(a1-3)]Gal(b1-3)GlcNAc
# Outline: as §1
# [6] = biological target: Fuc(a1-3)GlcNAc
# Outline: as §1
# [7] = biological target: Fuc(a1-3)[Gal(b1-4)]GlcNAc(b1-4)Gal(b1-4)[Fuc(a1-3)]GlcNAc(b1-4)Gal(b1-4)[Fuc(a1-3)]GlcNAc
# Outline: as §1
# [8] = biological target: Gal(a1-3)Gal(b1-4)Glc
# Outline: as §1
# [9] = biological target: Gal(a1-3)[Gal(a1-4)]Gal(b1-4)GlcNAc
# Outline: as §1
# [10] = biological target: Gal(b1-4)Glc
# Outline: as §1
# [11] = biological target: Gal(b1-4)GlcNAc(b1-6)Gal(b1-4)GlcNAc
# Outline: as §1
# [12] = biological target: Gal6S(b1-4)Glc
# Outline: as §1
# [13] = biological target: GalNAc(b1-3)Gal(a1-4)Gal(b1-4)GlcNAc
# Outline: as §1
# [14] = biological target: GalNAc(b1-3)GalNAc
# Outline: as §1
# [15] = biological target: GlcNAc(a1-6)Gal(b1-4)GlcNAc
# Outline: as §1
# [16] = biological target: Man(a1-2)Man(a1-3)Man
# Outline: as §1
# [17] = biological target: Man(a1-2)Man(a1-3)[Man(a1-6)]Man(a1-6)[Man(a1-2)Man(a1-3)]Man(b1-4)GlcNAc(b1-4)GlcNAc
# Outline: as §1
# [18] = biological target: Man(a1-3)[Man(a1-6)]Man(a1-6)[Man(a1-3)]Man
# Outline: as §1
# [19] = biological target: Neu5Ac(a2-3)Gal(b1-3)GlcNAc(b1-3)Gal(b1-3)GlcNAc
# Outline: as §1
# [20] = biological target: Neu5Ac(a2-3)Gal(b1-3)GlcNAc6S
# Outline: as §1
# [21] = biological target: Neu5Ac(a2-6)Gal(b1-4)GlcNAc(b1-2)Man(a1-3)[GlcNAc(b1-2)Man(a1-6)]Man(b1-4)GlcNAc(b1-4)GlcNAc
# Outline: as §1
# [22] = biological target: Neu5Ac(a2-6)Gal(b1-4)GlcNAc(b1-2)Man(a1-3)[Neu5Ac(a2-6)Gal(b1-4)GlcNAc(b1-2)Man(a1-6)]Man(b1-4)GlcNAc(b1-4)GlcNAc
# Outline: as §1
# [23] = biological target: Neu5Gc(a2-3)Gal(b1-3)GlcNAc
# Outline: as §1
# [24] = biological target: Neu5Gc(b2-6)Gal(b1-4)GlcNAc
# Outline: as §1
# [25] = biological target: Fuc(a1-2)[Gal(a1-3)]Gal(b1-4)[Fuc(a1-3)]GlcNAc
# Outline: as §1
# [26] = biological target: Fuc(a1-3)[Gal(b1-4)]GlcNAc(b1-3)Gal(b1-3)[Fuc(a1-4)]GlcNAc
# Outline: as §1
# [27] = biological target: Fuc(a1-3)[Gal(b1-4)]GlcNAc(b1-4)Gal(b1-4)[Fuc(a1-3)]GlcNAc
# Outline: as §1
# [28] = biological target: Fuc(a1-4)GlcNAc
# Outline: as §1
# [29] = biological target: Gal(a1-4)GlcNAc
# Outline: as §1
# [30] = biological target: Gal(b1-2)Gal
# Outline: as §1
# [31] = biological target: Gal(b1-4)GlcNAc(b1-6)[Gal(b1-3)]GalNAc
# Outline: as §1
# [32] = biological target: Man(a1-2)Man(a1-6)[Man(a1-3)]Man(a1-6)[Man(a1-2)Man(a1-2)Man(a1-3)]Man
# Outline: as §1
# [33] = biological target: Man(a1-3)[Man(a1-6)]Man
# Outline: as §1
# [34] = biological target: Man(a1-3)[Man(a1-6)]Man(a1-6)[Man(a1-2)Man(a1-3)]Man(b1-4)GlcNAc(b1-4)GlcNAc
# Outline: as §1
# [35] = biological target: Man(a1-3)[Man(a1-6)]Man(a1-6)[Man(a1-3)]Man(b1-4)GlcNAc(b1-4)GlcNAc
# Outline: as §1
# [36] = biological target: Man(a1-3)[Man(a1-6)]Man(b1-4)GlcNAc(b1-4)GlcNAc
# Outline: as §1
# [37] = biological target: Neu5Ac(a2-3)Gal(b1-3)GalNAc6S
# Outline: as §1
# [38] = biological target: Neu5Ac(a2-3)Gal6S(b1-4)GlcNAc
# Outline: as §1
# [39] = biological target: Neu5Ac(a2-3)[GalNAc(b1-4)]Gal(b1-4)Glc
# Outline: as §1
# [40] = biological target: Neu5Ac(a2-3)[GalNAc(b1-4)]Gal(b1-4)GlcNAc
# Outline: as §1
# [41] = biological target: Neu5Ac(a2-6)Gal(b1-4)GlcNAc
# Outline: as §1
# [42] = biological target: Neu5Ac(a2-6)Gal(b1-4)GlcNAc(b1-2)Man(a1-6)[Gal(b1-4)GlcNAc(b1-2)Man(a1-3)]Man(b1-4)GlcNAc(b1-4)GlcNAc
# Outline: as §1
# [43] = biological target: Neu5Ac(a2-8)Neu5Ac(a2-8)Neu5Ac(a2-8)Neu5Ac(a2-3)[GalNAc(b1-4)]Gal(b1-4)Glc
# Outline: as §1
# [44] = biological target: Neu5Gc(a2-3)Gal(b1-4)GlcNAc
# Outline: as §1
binder,measurement,setting,value
Mannose Binding Protein (Lactobacillus plantarum) (protein) AERSEAALTHVDKDNFLKYFSLNGSATYDAKTGIVTITPNQNNQVGNFSLTSKIDMNKSFTLTGQVNLGSNPNGADGIGFAFHSGNTTDVGNAGGNLGIGGLQDAIGFKLDTWFNSYQAPSSDKNGSEISSTNSNGFGWNGDSANAPYGTFVKTSNQEISTANGSKVQRWWAQDTGESQALSKADIDGNFHDFVVNYDGATRTLTVSYTQASGKVLTWKTTVASSYQAMAMVVSASTGAAKNLQQFKLTSFDFQEAATVNVKYVDTTGHQLAQG,glycan array binding signal (z-score),[1],-0.167
same,glycan array binding signal (z-score),[2],-0.102
same,glycan array binding signal (z-score),[3],-0.749
same,glycan array binding signal (z-score),[4],-0.358
same,glycan array binding signal (z-score),[5],-0.696
same,glycan array binding signal (z-score),[6],-0.141
same,glycan array binding signal (z-score),[7],-0.071
same,glycan array binding signal (z-score),[8],13.6
same,glycan array binding signal (z-score),[9],-0.551
same,glycan array binding signal (z-score),[10],-0.319
same,glycan array binding signal (z-score),[11],-0.654
same,glycan array binding signal (z-score),[12],0.521
same,glycan array binding signal (z-score),[13],4.17
same,glycan array binding signal (z-score),[14],2.15
same,glycan array binding signal (z-score),[15],-0.056
same,glycan array binding signal (z-score),[16],3.36
same,glycan array binding signal (z-score),[17],0.227
same,glycan array binding signal (z-score),[18],1.77
same,glycan array binding signal (z-score),[19],-0.526
same,glycan array binding signal (z-score),[20],-0.327
same,glycan array binding signal (z-score),[21],-0.444
same,glycan array binding signal (z-score),[22],-0.324
same,glycan array binding signal (z-score),[23],-0.785
same,glycan array binding signal (z-score),[24],1.04
HFR-1 (Triticum aestivum) (protein) MSPQSFTLETTTTTPAAKGSDPSYFQSAPACHEMIQHKELLLHLYAYQNVQKTPDANQAVIVESKRPECFGILAANDWTVYDGPAHNANLVAHAQGLHLGASMAKENWFICFNMVFVNQRFTGSSFKVMGDFQGTAHNGEWAIVGGTGEFAYAQGVIAFKKTQQSERNARMELHVRAMCLSFLRPLLSLGDGSAVAKIGPWGKMSGELLDIPSTPQRLERITIRHGVVIDSLAFSFIDKAGEPYNVGPWGGRRGDNKDTIELAPSEIVTEVSGTVGIFAEDNVEYNAIASLTITTNHRPYGPFGETQSTPFSVPVQDNNNIVGFFACAGKYVEALGVYVRSPVST,glycan array binding signal (z-score),[1],-0.201
same,glycan array binding signal (z-score),[25],-0.225
same,glycan array binding signal (z-score),[26],-0.224
same,glycan array binding signal (z-score),[27],-0.165
same,glycan array binding signal (z-score),[28],-0.057
same,glycan array binding signal (z-score),[9],-0.199
same,glycan array binding signal (z-score),[29],-0.22
same,glycan array binding signal (z-score),[30],0.042
same,glycan array binding signal (z-score),[31],-0.206
same,glycan array binding signal (z-score),[32],-0.214
same,glycan array binding signal (z-score),[33],4.93
same,glycan array binding signal (z-score),[34],6.43
same,glycan array binding signal (z-score),[18],7.26
same,glycan array binding signal (z-score),[35],7.87
same,glycan array binding signal (z-score),[36],5.48
same,glycan array binding signal (z-score),[37],-0.218
same,glycan array binding signal (z-score),[38],-0.213
same,glycan array binding signal (z-score),[39],-0.024
same,glycan array binding signal (z-score),[40],-0.165
same,glycan array binding signal (z-score),[41],-0.223
same,glycan array binding signal (z-score),[42],-0.222
same,glycan array binding signal (z-score),[43],0.01
same,glycan array binding signal (z-score),[44],-0.221

# Reference: the supplement of paper PMC8728848
